For orientation: inhibition means the change of the read-out against control, counted positive when it falls.

Growth inhibition, inhibition and outcome data for 20 compounds are collected here from PubChem BioAssay.

Values without a mark were called inactive. For some of these results: Results with a measured potency or affinity are listed apart. Calls of active or inactive are those of the source. Unless noted, the rule behind the calls is not given here.

Assay [1] is described as follows: antimalarial activity against Dd2 strain (AID 2302;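 active = growth inhibition above 50% at the single 2 µM test dose, taken to imply half-maximal potency below 2 µM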;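 note: 0% = DMSO untreated growth and 100% = chloroquine plus artemisinin killed control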). To be noted: P. falciparum Dd2 in RBCs, LDH growth readout, 72 h; at 2 µM; stronger effect = higher value.
Assay [2] in a line: HepG2 cytotoxicity, primary screen, cytotoxicity control for P. falciparum antimalarial project, cell-based, ATP luminescence (AID 2303;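 active = inhibition above 50%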;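 note: 0% = DMSO wells and 100% = digitonin-killed cells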). To be noted: HepG2 viability, 24-48 h, at 10 µM, stronger effect = higher value.
The target of assay [3] is L-lactate dehydrogenase (Plasmodium falciparum (isolate CDC / Honduras)) (UniProt Q27743). The assay is described as follows: PfLDH activity inhibition – cell lysate, 3D7 strain, counter-screen for P. falciparum growth inhibition project (AID 2304).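 Note: 0% = vehicle and 100% = reference inhibitor.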 To be noted: P. falciparum 3D7 crude extract, LDH APAD/NBT absorbance; at 2 µM; stronger effect = higher value. In general terms: A counterscreen serves to expose hits that act by an unwanted route or on another target.
Sequence of L-lactate dehydrogenase (Plasmodium falciparum (isolate CDC / Honduras)) (Q27743 whole entry, looked up): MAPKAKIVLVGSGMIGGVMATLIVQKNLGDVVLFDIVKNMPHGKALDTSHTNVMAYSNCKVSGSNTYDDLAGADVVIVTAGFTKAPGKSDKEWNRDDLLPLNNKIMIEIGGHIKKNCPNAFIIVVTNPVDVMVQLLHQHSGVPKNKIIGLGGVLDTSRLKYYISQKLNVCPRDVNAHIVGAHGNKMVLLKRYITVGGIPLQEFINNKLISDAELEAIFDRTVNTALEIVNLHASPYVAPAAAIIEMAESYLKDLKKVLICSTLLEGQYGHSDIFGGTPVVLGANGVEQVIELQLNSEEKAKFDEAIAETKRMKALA

The nature of assay [4]: inhibition of 3D7 malaria parasite growth – strain 3D7 (AID 2306).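 Note: 0% = DMSO wells and 100% = chloroquine plus artemisinin control wells.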 To be noted: P. falciparum 3D7 erythrocytic growth, LDH absorbance, 72 h; at 2 µM; stronger effect = higher value.
The target in assay [5] is Calcium-dependent protein kinase 1 (Plasmodium falciparum (isolate 3D7)) (UniProt P62344). The experiment in a line: PfCDPK1 kinase inhibitors, biochemical, TCAMS library (AID 1159585; cut-off not given, nearly all actives have IC50 up to about 0.98 µM;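 note: inhibitors leave more ATP so luminescence rises with inhibition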). As to conditions: recombinant PfCDPK1, Kinase-Glo ATP depletion luminescence. On the technique in general: In Kinase-Glo more light means more ATP remaining.
Sequence of Calcium-dependent protein kinase 1 (Plasmodium falciparum (isolate 3D7)) (P62344 whole entry, looked up): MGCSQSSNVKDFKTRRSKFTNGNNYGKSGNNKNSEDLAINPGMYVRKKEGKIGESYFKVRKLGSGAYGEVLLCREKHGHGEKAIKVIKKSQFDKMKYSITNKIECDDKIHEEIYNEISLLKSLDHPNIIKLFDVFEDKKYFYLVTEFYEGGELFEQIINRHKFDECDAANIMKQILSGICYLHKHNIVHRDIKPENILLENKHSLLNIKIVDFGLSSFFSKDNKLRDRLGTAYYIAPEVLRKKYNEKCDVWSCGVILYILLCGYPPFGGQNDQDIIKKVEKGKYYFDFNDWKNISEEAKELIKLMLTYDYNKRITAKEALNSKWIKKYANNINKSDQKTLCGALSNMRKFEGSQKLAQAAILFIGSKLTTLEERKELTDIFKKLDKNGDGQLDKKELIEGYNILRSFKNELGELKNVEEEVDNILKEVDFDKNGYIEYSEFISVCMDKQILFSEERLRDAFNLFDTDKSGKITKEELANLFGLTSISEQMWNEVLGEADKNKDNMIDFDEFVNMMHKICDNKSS
For assay [6], the target named is Plasmodium falciparum protein kinase 6 (PK6, PF3D7_1337100) (UniProt Q8IDW1). The experiment in a line: PfPK6 kinase inhibitors, biochemical, TCAMS library (AID 1159586). As to conditions: recombinant PfPK6, Kinase-Glo ATP depletion luminescence.
Sequence of Plasmodium falciparum protein kinase 6 (PK6, PF3D7_1337100) (Q8IDW1 1-305): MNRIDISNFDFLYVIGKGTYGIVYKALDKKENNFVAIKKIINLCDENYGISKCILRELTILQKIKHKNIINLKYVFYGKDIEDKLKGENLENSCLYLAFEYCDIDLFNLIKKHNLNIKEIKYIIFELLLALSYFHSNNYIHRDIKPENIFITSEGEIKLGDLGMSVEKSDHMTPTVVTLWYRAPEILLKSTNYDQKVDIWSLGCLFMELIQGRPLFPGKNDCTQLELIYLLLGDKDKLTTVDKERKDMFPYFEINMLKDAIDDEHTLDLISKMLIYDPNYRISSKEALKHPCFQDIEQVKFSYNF
For assay [7], the target named is Protein kinase 7 (PK7), Plasmodium falciparum 3D7 (PF3D7_0213400) (UniProt Q7YTF7). The assay is described as follows: inhibition of Plasmodium PK7 catalytic activity – biochemical, TCAMS antimalarial set, Kinase-Glo luminescence (AID 1159587). As to conditions: recombinant PfPK7, Kinase-Glo ATP depletion luminescence.
Sequence of Protein kinase 7 (PK7), Plasmodium falciparum 3D7 (PF3D7_0213400) (Q7YTF7 1-343): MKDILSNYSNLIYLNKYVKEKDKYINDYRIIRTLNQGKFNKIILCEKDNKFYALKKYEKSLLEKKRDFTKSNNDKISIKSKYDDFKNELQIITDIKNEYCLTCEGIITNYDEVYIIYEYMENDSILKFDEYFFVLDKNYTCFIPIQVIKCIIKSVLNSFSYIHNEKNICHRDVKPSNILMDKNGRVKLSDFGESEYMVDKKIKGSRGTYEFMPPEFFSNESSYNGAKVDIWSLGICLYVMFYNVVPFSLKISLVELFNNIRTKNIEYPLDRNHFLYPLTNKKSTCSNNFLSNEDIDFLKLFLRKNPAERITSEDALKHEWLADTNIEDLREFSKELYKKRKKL
Assay [8] addresses Calcium-dependent protein kinase 4 (Plasmodium falciparum (isolate 3D7)) (UniProt Q8IBS5). The experiment in a line: PfCDPK4 kinase inhibitors, biochemical, TCAMS library (AID 1159588; cut-off not given, nearly all actives have IC50 up to about 0.91 µM). To be noted: recombinant PfCDPK4, Kinase-Glo ATP depletion luminescence.

Sequence of Calcium-dependent protein kinase 4 (Plasmodium falciparum (isolate 3D7)) (Q8IBS5 whole entry, looked up): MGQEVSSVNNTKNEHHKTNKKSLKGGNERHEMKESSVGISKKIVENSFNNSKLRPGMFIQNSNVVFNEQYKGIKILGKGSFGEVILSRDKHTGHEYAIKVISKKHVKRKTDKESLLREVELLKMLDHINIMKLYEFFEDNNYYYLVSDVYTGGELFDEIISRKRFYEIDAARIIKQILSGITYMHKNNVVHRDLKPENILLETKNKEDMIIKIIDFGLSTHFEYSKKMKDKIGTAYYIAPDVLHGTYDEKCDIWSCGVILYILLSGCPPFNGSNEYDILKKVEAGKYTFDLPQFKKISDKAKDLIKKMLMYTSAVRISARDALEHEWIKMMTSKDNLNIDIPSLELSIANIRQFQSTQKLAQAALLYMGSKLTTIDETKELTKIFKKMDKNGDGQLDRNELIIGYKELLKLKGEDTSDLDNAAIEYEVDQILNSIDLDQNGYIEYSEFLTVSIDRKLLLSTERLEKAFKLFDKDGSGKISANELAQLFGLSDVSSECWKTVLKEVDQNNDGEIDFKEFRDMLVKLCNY

For `O=C(Nc1ccc(C(F)(F)F)cc1)c1ccc(S(=O)(=O)NC2CCN(CC3CCCCC3)C2)cc1` (stereo not given), the growth inhibition in assay [1] is 16%; in assay [4], 99% (active). Besides, the inhibition was 33% in assay [2] and 5% in assay [3]. Also, the result in assay [5], in assay [6], in assay [7] and in assay [8] was inactive.
`COc1ccc2nc(C)cc(Nc3ccc(Cl)c(Cl)c3)c2c1`: the results for the growth inhibition in assay [1] and in assay [4] were 99% (active) and 100% (active), respectively. In addition, the inhibition in assay [2] is 30%; in assay [3] it was -8%. In addition, the outcome in assay [5], in assay [6], in assay [7] and in assay [8] was inactive.
With `O=C(NC1CCN(Cc2ccccc2)CC1)c1csc2nc(-c3ccc(Cl)cc3)cn12`, the results for the growth inhibition in assay [1] and in assay [4] were 14% and 98% (active), respectively. Further, the inhibition in assay [2] is 19%; in assay [3], -10%. Also, the result in assay [5], in assay [6], in assay [7] and in assay [8] was inactive.
In the case of `O=c1ccc(-c2nc3cc(Cl)c(Cl)cc3n2Cc2ccc(Cl)cc2Cl)c[nH]1`, the growth inhibition in assay [1] is 67% (active); in assay [4], 88% (active). Besides, the inhibition in assay [2] and in assay [3] was -8% throughout. In addition, the result in assay [5], in assay [6], in assay [7] and in assay [8] was inactive.
Regarding `Cc1cccc2[nH]c(-c3ccc(-c4ccc(NC(=O)C(C)CN(C)C)cc4)s3)nc12` (stereo not given), the results for the growth inhibition in assay [1] and in assay [4] were 98% (active) and 100% (active), respectively. For the same compound, the inhibition in assay [2] is 23%; in assay [3], 0%. The result in assay [5], in assay [6], in assay [7] and in assay [8] was inactive.
With `CCOC(=O)C1=C(C)NC2=C(C(=O)CC(C)(C)C2)C1c1ccc(Br)cc1` (stereo not given), the growth inhibition was 66% (active) in assay [1] and 90% (active) in assay [4]. The inhibition in assay [2] is 0%; in assay [3] it was 2%. The outcome in assay [5], in assay [6], in assay [7] and in assay [8] was inactive.
For the compound `O=C(NCCNc1ccnc(Nc2ccc(F)cc2)n1)Nc1ccc2c(c1)OCO2`, the growth inhibition in assay [1] was 3%; in assay [4] it was 97% (active). Further, the inhibition in assay [2] is 15%; in assay [3], 0%. The outcome in assay [5], in assay [6], in assay [7] and in assay [8] was inactive.
`C=C(NC(=O)C1CCCCC1)C(=O)OC`: the values for the growth inhibition in assay [1] and in assay [4] were 3% and 93% (active), respectively. In addition, the figures for the inhibition in assay [2] and in assay [3] were 15% and -4%, respectively. For the same compound, the outcome in assay [5], in assay [6], in assay [7] and in assay [8] was inactive.
On to `COc1ccc2c(c1)Sc1ccccc1C(N1CCN(CCO)CC1)C2` (stereo not given), for which the growth inhibition is 4% in assay [1] and 95% (active) in assay [4]. Besides, the values for the inhibition in assay [2] and in assay [3] were 11% and -3%, respectively. The outcome in assay [5], in assay [6], in assay [7] and in assay [8] was inactive.
Consider `O=C(NC1CC1)c1ccc(N2CCCC(COc3ccc4c(c3)CCCC4)C2)nc1` (stereo not given), for which the growth inhibition in assay [1] is 65% (active); in assay [4] it was 85% (active). In addition, the inhibition in assay [2] and in assay [3] was -5% each time. The result in assay [5], in assay [6], in assay [7] and in assay [8] was inactive.
As for `CCCCCCCN1CC[C@@H](CCC(O)c2ccnc3ccc(OC)cc23)[C@@H](CC)C1` (stereo not given in full), the growth inhibition is 93% (active) in assay [1] and 97% (active) in assay [4]. Further, the inhibition in assay [2] was 34%; in assay [3], -1%. Further, the result in assay [5], in assay [6], in assay [7] and in assay [8] was inactive.
Regarding `CCCc1cc(C(=O)N[C@@H](Cc2ccccc2)[C@H](O)CNC2CCOCC2)c(F)c(N2CCCCS2(=O)=O)c1`, the growth inhibition in assay [1] and in assay [4] was 97% (active) each time. In addition, the inhibition in assay [2] is -6%; in assay [3], -3%. For the same compound, the result in assay [5], in assay [6], in assay [7] and in assay [8] was inactive.
In the case of `CCCN1CCN(c2ccc(NS(=O)(=O)c3ccc(C(=O)Nc4ccc(Cl)cc4)cc3)cc2)CC1`, the growth inhibition in assay [1] was 50% (active); in assay [4], 100% (active). For the same compound, the inhibition was 4% in assay [2] and -4% in assay [3]. The result in assay [5], in assay [6], in assay [7] and in assay [8] was inactive.
As for `COc1ccnc(NCCCNCc2cn(S(=O)(=O)c3ccccc3)c3ccccc23)c1`, the growth inhibition in assay [1] is 18%; in assay [4], 99% (active). The inhibition in assay [2] is 57% (active); in assay [3], -2%. For the same compound, the result in assay [5], in assay [6], in assay [7] and in assay [8] was inactive.
In the case of `CC(=O)Nc1ncc(C(=O)Nc2cccc(-c3cccc(-c4nc5ccccc5[nH]4)c3)c2)s1`, the growth inhibition in assay [1] was 38%; in assay [4], 92% (active). The values for the inhibition in assay [2] and in assay [3] were 16% and 0%, respectively. The outcome in assay [5], in assay [6], in assay [7] and in assay [8] was inactive.
Take `COc1ccc(S(=O)(=O)Nc2ccc(C(=O)NCc3ccccc3C(F)(F)F)cc2)cc1N1CCN(CC2CC2)CC1`: the growth inhibition in assay [1] is 5%; in assay [4], 92% (active). The inhibition was 27% in assay [2] and -3% in assay [3]. Also, the outcome in assay [5], in assay [6], in assay [7] and in assay [8] was inactive.
Turning to `N#Cc1ccc2c(c1)CCN(CCC1CCC(NC(=O)/C=C/c3ccc4[nH]ccc4c3)CC1)CC2` (stereo not given), the growth inhibition in assay [1] was 27%; in assay [4], 93% (active). Moreover, the inhibition in assay [2] and in assay [3] was 2% in each case. Besides, the result in assay [5], in assay [6], in assay [7] and in assay [8] was inactive.
In the case of `CC(C)NCc1cccc(-c2cccc(-c3nc4ccc(F)cc4[nH]3)c2)c1`, the figures for the growth inhibition in assay [1] and in assay [4] were 85% (active) and 101% (active), respectively. Also, the inhibition in assay [2] is 20%; in assay [3], 2%. Besides, the result in assay [5], in assay [6], in assay [7] and in assay [8] was inactive.
In the case of `CC(C)Nc1nc(NC2CCCCC2)nc(N2CCCCCCC2)n1`, the growth inhibition in assay [1] was 96% (active); in assay [4], 86% (active). Further, the inhibition is 13% in assay [2] and 2% in assay [3]. The outcome in assay [5], in assay [6], in assay [7] and in assay [8] was inactive.
Turning to `CC(C)c1ccc(NC(=O)c2ccc(C(=O)NC3CCN(Cc4ccccc4)CC3)cc2)cc1`, the growth inhibition in assay [1] was 7%; in assay [4] it was 88% (active). The inhibition in assay [2] is 30%; in assay [3], -3%. Further, the result in assay [5], in assay [6], in assay [7] and in assay [8] was inactive.
